PubChem BioAssay (NCI)
The panel holds about 79,000 compounds, 15% with a hit somewhere; the sample as a whole holds those more often. Calls of active or inactive are those of the source. Cut-off read from the data, not from the text of the source: active = growth inhibition above about 70%; inactive = the rest.

Key:
[1] = NCI Yeast Anticancer Drug Screen. Data for the rad50 strain (AID 155);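 note: 0% = growth of vehicle-only cultures of the same strain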; conditions: S. cerevisiae rad50 strain growth inhibition; at 50.0 µM; stronger effect = higher value
Procedure, shortened: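 Vehicle-treated cultures provide the reference for the growth inhibition reported for compound-exposed, repair-deficient yeast.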

[2] = NCI Yeast Anticancer Drug Screen. Data for the mec2-1 strain (AID 157); conditions: S. cerevisiae mec2-1 strain, at 50.0 µM, stronger effect = higher value
Procedure, shortened: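 Vehicle-treated cultures served as reference for growth inhibition of compound-exposed mec2-1 yeast.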

[3] = NCI Yeast Anticancer Drug Screen. Data for the sgs1 mgt1 strain (AID 161);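 note: 0% = growth of cultures given vehicle only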; conditions: S. cerevisiae sgs1 mgt1 strain, at 50.0 µM, stronger effect = higher value
Procedure, shortened: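 Inhibition of yeast growth, normalised to vehicle-treated controls, is reported for a strain bearing genetic alterations in DNA damage repair.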

[4] = NCI Yeast Anticancer Drug Screen. Data for the cln2 rad14 strain (AID 165);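 note: 0% = growth equal to vehicle treated cultures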; conditions: S. cerevisiae cln2 rad14 strain, at 50.0 µM, stronger effect = higher value
Procedure, shortened: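 Each compound was tested on cln2 rad14 yeast. Inhibition of growth was calculated against vehicle-exposed controls.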

[5] = NCI Yeast Anticancer Drug Screen. Data for the bub3 strain (AID 167); conditions: S. cerevisiae bub3 mutant strain, at 50.0 µM, stronger effect = higher value
Procedure, shortened: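 Mutant yeast screening strain plus compound; vehicle-treated cultures serve as the 0% inhibition reference.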

[6] = NCI Yeast Anticancer Drug Screen. Data for the mlh1 rad18 strain (AID 175); conditions: S. cerevisiae mlh1 rad18 strain growth inhibition; at 50.0 µM; stronger effect = higher value
Procedure, shortened: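 Vehicle-treated cultures served as the reference for growth inhibition in a yeast strain carrying DNA damage repair alterations exposed to each compound.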

Measured: growth inhibition

NCC(=O)Nc1ccc(C(=O)O)cc1
inactive: [1] 28.8% | [2] 17.1% | [3] 7.6% | [4] 4.6% | [5] 4.05% | [6] 9.1%

CC(C)(C)/[N+]([O-])=C/C(c1ccccc1)C(/C=[N+](/[O-])C(C)(C)C)c1ccccc1 (configuration not stated)
inactive: [1] -3.5% | [2] -4.5% | [3] -15.3% | [4] 3.85% | [5] -2.1% | [6] -18.6%

COC(=O)Nc1ccc(C)cc1[N+](=O)[O-]
inactive: [1] 5.5% | [2] -8.75% | [3] -13.4% | [4] -50.4% | [5] 6.4% | [6] -0.6%

CC1(C)N=C(C(N)=O)c2[nH]cnc2N1
inactive: [1] -2.55% | [2] 4.35% | [3] 12.8% | [4] 13.3% | [5] 11.3% | [6] -51.2%

CC1(C)C/C(=C/c2ccccc2)C(=O)O1
inactive: [1] -14.6% | [2] -6.95% | [3] -3.45% | [4] -31.5% | [5] -4.05% | [6] -19.3%

Clc1ccc(Cl)s1
inactive: [1] 34.5% | [2] 3.55% | [3] 20.3% | [4] 18.6% | [5] 14% | [6] 26.1%

O=C1C=C(Oc2ccccc2)C(=O)C=C1Oc1ccccc1
inactive: [1] -8.15% | [2] -3.55% | [3] -27.1% | [4] -23.8% | [5] 14.3% | [6] -11.1%

CC1(C)[C@@H]2C[C@H]1C(Cc1ccccc1C[C@H]1c3cc(-c4ccccn4)ncc3[C@H]3C[C@@H]1C3(C)C)c1cc(-c3ccccn3)ncc12 (some centres not stated)
inactive: [1] 43.3% | [2] 39.3% | [3] 10.4% | [4] 24.4% | [5] 12.2% | [6] -32.4%

CCOC(=O)C(=CC(C)(C)C)C(=O)OCC
inactive: [1] 3.9% | [2] 19.1% | [3] 2.8% | [4] 14.8% | [5] 21.1% | [6] 10%

CC1(C)N=C(/C(Cl)=[N+](/[O-])C(=O)c2ccc(Cl)cc2)C(C)(C)N1O
inactive: [1] -21.1% | [2] -26.9% | [3] -24.1% | [4] -7.3% | [5] -38.6% | [6] -8.4%

CCc1nnc(CC)n1NC(=O)Nc1ccc(C)cc1
inactive: [1] -5.1% | [2] -14.5% | [3] -3.75% | [4] 7.05% | [5] -7.65% | [6] 1.25%

O=C(Nc1ccc(Cl)cc1)Nc1nnc2nc(C3(c4nc5nnc(NC(=O)Nc6ccc(Cl)cc6)n5[nH]c4=O)Cc4ccccc4C3=O)c(=O)[nH]n12
inactive: [1] 29.5% | [2] -1.6% | [3] 8.3% | [4] 12.9% | [5] 8.75% | [6] 2.3%

CC(CO)CCC(=O)C(C)C1CC2(C)CCC3C(CCC4CC(O)CCC43C)C2C12SCCS2 (configuration not stated)
inactive: [1] 0.6% | [2] 19.5% | [3] -7.8% | [4] 17.1% | [5] 36.6% | [6] -0.25%

C=CCNC(=O)NCCCC(NC(C)=O)C(=O)NCc1ccccc1 (configuration not stated)
inactive: [1] -20.9% | [2] -21.3% | [3] -14.7% | [4] 6.75% | [5] -22.3% | [6] -20.6%

CC1(C)Cc2ccccc2C1=O
inactive: [1] 16.1% | [2] -4.85% | [3] 4% | [4] -53.6% | [5] -1.65% | [6] -2%

O=C(O)CO
inactive: [1] -7.7% | [2] 3.05% | [3] -6.25% | [4] -1.25% | [5] -9.15% | [6] -29.1%

c1ccc(C2(c3ccccc3)Oc3ccccc3O2)cc1
inactive: [1] -10.1% | [2] 3.65% | [3] -6.45% | [4] -37.5% | [5] -6.4% | [6] 7.3%

CCCCCCCCCC(=O)N/N=C\c1cccc2ccccc12
inactive: [1] 0.15% | [2] 17.9% | [3] 1.2% | [4] -14.1% | [5] 24.6% | [6] 16.9%

COc1ccc2c(c1OC)CN1CCc3cc4c(cc3C1=C2)OCO4
inactive: [1] 15.9% | [2] -3.95% | [3] -9.95% | [4] 2.35% | [5] 8.15% | [6] 12.9%

Cc1cc(C)nc(NS(=O)(=O)c2ccc(NC(=O)c3cccc4c(Nc5ccc(S(=O)(=O)N=C(N)N)cc5)c5ccc(Cl)cc5nc34)cc2)n1
inactive: [1] 16.4% | [2] 23.3% | [3] 27.2% | [4] 24.4% | [5] 13% | [6] 32.8%

CCCCN(CCCC)CC(O)c1cc2ccc(Cl)cc2nc1-c1ccc(Cl)cc1 (configuration not stated)
inactive: [1] 65.2% | [2] 41.7% | [4] 8.35% | [5] -6.15%
active: [3] 85.5% | [6] 78.8%

CC1CCCC/C1=N\N(C)C (configuration not stated)
inactive: [1] -44% | [2] -19.9% | [3] -12.8% | [4] -29.6% | [5] -5.65% | [6] 2.7%

CC(C)Cc1ccc(OC(=O)Nc2ccccc2)cc1
inactive: [1] -7.5% | [2] -1.6% | [3] -2.9% | [4] -3.4% | [5] -13.5% | [6] 2.05%

Cc1ccc(S(=O)(=O)Oc2cc(-c3ccccc3)nc3ccccc23)cc1
inactive: [1] 5.35% | [2] -7.25% | [3] 2.95% | [4] 11.7% | [5] 27.6% | [6] 9.85%

CCOC(OCC)C(Cl)(Cl)CCl
inactive: [1] 6.25% | [2] 4.45% | [3] -3.8% | [4] -25.4% | [5] -0.6% | [6] -6.35%

CC1=NS(=O)(=O)c2ccccc2N1
inactive: [1] 0.3% | [2] -4.4% | [3] 4.75% | [4] 15.9% | [5] 4.45% | [6] 10.2%

OC(c1ccoc1)c1cc2ccccc2s1 (configuration not stated)
inactive: [1] 65% | [2] 23.2% | [3] 52.5% | [4] 22.2% | [5] 21.6% | [6] 36.7%

c1ccc(-c2c[s+]cc(-c3ccccc3)c2)cc1
active: [1] 98.7% | [2] 98.9% | [3] 99.2% | [4] 98.5% | [5] 78.2% | [6] 99.2%

O=C(O)c1cc2ccccc2c(N=Nc2cc(C(F)(F)F)ccc2Cl)c1O
inactive: [1] -12.2% | [2] -9.65% | [3] -4.05% | [4] 5.4% | [5] -6.3% | [6] -13.1%

Cc1ccc(S(=O)(=O)N(CCO)CCCO)cc1
inactive: [1] -16.7% | [2] -43.3% | [3] -9.95% | [4] 5.1% | [5] -35.3% | [6] 1.7%

OC(CNc1ncccn1)(Cc1ccccc1)Cc1ccccc1
inactive: [1] 9% | [2] -5.2% | [3] 2.45% | [4] 19.1% | [5] 12% | [6] 21.2%

CC(=O)Oc1cc(Oc2c(OC(C)=O)cc(Oc3c(OC(C)=O)cc(OC(C)=O)c(OC(C)=O)c3OC(C)=O)cc2OC(C)=O)cc(OC(C)=O)c1OC(C)=O
inactive: [1] 6.15% | [2] 3.1% | [3] 13.2% | [4] 4.5% | [5] 15.4% | [6] 10.4%

Cc1cccc(NC(=O)c2cccc([N+](=O)[O-])c2O)c1C
inactive: [1] 3.1% | [2] 9.05% | [3] 14.2% | [4] 11.8% | [5] -2.7% | [6] -87%

N#CC(C#N)=C1C=CC=CC=C1
inactive: [1] 14.2% | [2] 5% | [3] 0.85% | [4] -11.4% | [5] 8.75% | [6] -4.4%

c1ccc(C(c2ccc3c(c2)CCCC3)C(c2ccccc2)(c2ccccc2)c2ccccc2)cc1 (configuration not stated)
inactive: [1] -0.05% | [2] -0.05% | [3] 4.7% | [4] 16.5% | [5] -3.65% | [6] 25.4%

C=CCOC(C)n1c(C)cc(=O)n(C(C)OCC=C)c1=O (configuration not stated)
inactive: [1] -56.6% | [2] -26.8% | [3] -46.6% | [4] -38.5% | [5] -44.9% | [6] -29.8%

Cc1ccc(NC(=O)Nc2ccc(Cl)cc2)c(C)c1
inactive: [1] -12.8% | [2] -6% | [3] 1.65% | [4] -28.6% | [5] 5.6% | [6] -0.65%

C=CCOCn1ccc(=O)[nH]c1=O
inactive: [1] 4.35% | [2] -3.05% | [3] 5.85% | [4] 3% | [5] 3.2% | [6] -3.05%

COc1ccc(OC)c(NC(=O)Sc2c(Cl)c(Cl)nc(Cl)c2Cl)c1
inactive: [1] 18.4% | [2] 13.2% | [3] 16.2% | [4] -8.9% | [5] -0.05% | [6] -10.2%

CCn1c(=O)c2nc(SC)sc2n(-c2ccc(C)cc2)c1=O
inactive: [1] -21.2% | [2] -0.6% | [3] -5.7% | [4] 9.7% | [5] 2% | [6] 20.9%

CC1=C(C(=O)NNC(=O)c2ccccc2O)CC(C(=O)NNC(=O)c2ccccc2O)=C(C)N1
inactive: [1] 45.5% | [2] 40.5% | [3] 10.5% | [4] 17.2% | [5] 64.2% | [6] 32.4%

c1ccc(-c2cc(-c3ccccc3)c(-c3ccccc3)c(-c3ccccc3)c2)cc1
inactive: [1] 32.1% | [2] 10.1% | [3] 19.4% | [4] 12.4% | [5] -4.1% | [6] 13%
